HSF1 activator: increases HSF-1 driven luciferase reporter signal | NIH3T3-HGL HSF-1 luciferase reporter, MG132, 8 h; 100% = twice DMSO control signal | activation, % at 9 µM | actives 1.7% (n = 300,000) | AID 504408;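 active = mean replicate activation of at least 50% with a set share of replicates each reaching 50%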
NR0B1 inh: inhibits human nuclear receptor DAX1. HEK293 Gal4-DAX1 luciferase reporter, luminescence. P51843. actives 0.99% (n = 340,000). inhibition, % at 6.75 µM;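 active = inhibition above the mean over all tested compounds plus 3 SD, cut at about 4.2% in these data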;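 also: inhibition shows as a rise in luminescence from relieved DAX1 repression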
GAA850 FXN act: activators of GAA850 frataxin (FXN) promoter; HEK293 lucGAA850 FXN promoter luciferase reporter, 24 h; percent of 10 µM SAHA response; activation, % at 6 µM; actives 0.56% (n = 360,000);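 active = activation above the average of all compounds screened plus 3 SD, cutoff fixed separately per campaign, cut at about 7.5% in these data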
AHR activator: activators of human aryl hydrocarbon receptor | AHR-responsive luciferase reporter cells, luminescence | actives 2.5% (n = 320,000) | P35869 | activation, % at 5 µM; in the data active = activation above about 47%
Target sequence (P35869 whole entry, looked up): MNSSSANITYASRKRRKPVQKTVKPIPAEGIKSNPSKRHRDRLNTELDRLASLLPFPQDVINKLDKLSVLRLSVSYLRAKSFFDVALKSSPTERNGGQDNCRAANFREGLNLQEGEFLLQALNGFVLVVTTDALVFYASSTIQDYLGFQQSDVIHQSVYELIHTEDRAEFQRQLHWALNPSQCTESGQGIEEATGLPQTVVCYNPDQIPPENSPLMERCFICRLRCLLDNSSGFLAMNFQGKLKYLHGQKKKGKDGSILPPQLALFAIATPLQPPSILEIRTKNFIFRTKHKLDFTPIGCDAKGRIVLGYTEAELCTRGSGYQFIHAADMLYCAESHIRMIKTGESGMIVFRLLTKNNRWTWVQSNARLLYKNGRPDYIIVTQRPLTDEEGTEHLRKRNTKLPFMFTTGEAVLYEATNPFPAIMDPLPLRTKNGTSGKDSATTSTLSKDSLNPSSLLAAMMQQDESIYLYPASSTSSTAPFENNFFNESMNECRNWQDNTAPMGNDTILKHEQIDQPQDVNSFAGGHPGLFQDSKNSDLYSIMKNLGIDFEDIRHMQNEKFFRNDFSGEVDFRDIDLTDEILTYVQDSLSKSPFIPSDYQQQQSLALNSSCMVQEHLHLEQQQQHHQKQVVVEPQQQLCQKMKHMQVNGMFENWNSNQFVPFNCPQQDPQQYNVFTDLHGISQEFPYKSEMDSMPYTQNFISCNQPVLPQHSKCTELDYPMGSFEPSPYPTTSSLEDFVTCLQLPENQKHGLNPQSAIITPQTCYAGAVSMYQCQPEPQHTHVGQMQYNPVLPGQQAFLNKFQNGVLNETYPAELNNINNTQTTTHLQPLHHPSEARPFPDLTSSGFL
HSP90 refold inh: inhibitors of HSP90 luciferase refolding in rabbit reticulocyte lysate; luciferase refolding luminescence, 3 h; inhibition, % at 5.6 µM; actives 0.91% (n = 290,000);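 active = inhibition above the screen-wide mean plus 3 SD, computed separately per campaign, cut at about 16% in these data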;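 also: inhibitors lower the luminescence because luciferase stays unfolded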
HSF1 inhib: HSF1 inhibition; actives 0.77% (n = 300,000); activity change, negative = inhibition, % at 7.5 µM (by protocol); AID 2098; NIH3T3-HGL HSE-luciferase, MG132-induced, luminescence 8 h; active compounds read low;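 active = more than half of replicate wells show activity change below -50%, luminescence cut by over half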;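 also: luciferase reports HSF-1 transcriptional activity via heat shock element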
Of the large screens only hits and unclear results are named; the others gave an inactive call. A selection: hits, their analogues and other compounds. The true share with any hit is near 5.9%.

C[C@H]1CN([C@@H](C)CO)C(=O)CCCn2nncc2CO[C@H]1CN(C)S(=O)(=O)c1ccc(F)cc1	none (no result: HSF1 activator, AHR activator, HSP90 refold inh, HSF1 inhib)
O=C(NNC(=S)NCc1ccccc1)c1ccc2c(c1)OCO2	none
COc1ccc(-c2[nH]ncc2N=Nc2cc(C)cc(C)c2)cc1	AHR activator 66.5
O=C(NC1=NCCS1)c1ccccc1	none
CC1CCc2nn(CC(=O)NCCCN3CCCC3=O)cc2C1 (stereo not given)	none (no result: HSP90 refold inh)
CC(=O)Nc1ccc(-c2ccnc3c2CC(C(=O)Nc2cccc(N(C)C)c2)O3)cc1 (stereo not given)	none (no result: HSF1 activator, NR0B1 inh, AHR activator, HSP90 refold inh, HSF1 inhib)
Cc1ccccc1Cn1c(-c2ccc(=O)[nH]c2)nc2ccccc21	none
COc1ccc(CN2CCNC(=O)C2CC(=O)NC2Cc3ccccc3C2)c(OC)c1 (stereo not given)	none
Cc1nn(-c2ccccn2)c2c1-c1nc(N3CCOCC3)ncc1CC2	none
COc1ccc(NC(C)=O)cc1S(=O)(=O)Nc1ccc(C(=O)N2CCCC2)cc1	NR0B1 inh 4.4
Cn1c2ccccc2c2nnc(SCC(=O)Nc3cccc(O)c3)nc21	AHR activator 66.0
COC(=O)c1c(C)oc(C)c1S(=O)(=O)NCc1ccc(Cl)cc1Cl	none
C/C(=N\NC(=O)c1c(C)nc2ccccn12)c1ccc(C(C)(C)C)cc1	HSF1 inhib -55.2
CCC[C@H]1CN(c2ccccc2)C(=O)[C@@H]1CC(=O)Nc1ccc(OC)cc1	none (no result: HSF1 activator, AHR activator, HSP90 refold inh, HSF1 inhib)
CCN(CC)CCCN=C1N[C@@H](c2cccc(C(F)(F)F)c2)C(C(=O)OC)=C(C)N1CC	none (no result: HSF1 activator, HSP90 refold inh, HSF1 inhib)
Cc1ccccc1N=Nc1c(O)[nH]c2ccccc12	AHR activator 48 (no result: NR0B1 inh, HSP90 refold inh)
COc1ccc(S(=O)(=O)Nc2ccccc2SC)cc1C	none
COc1ccc(CNC(=O)C2CC(C)=C(C)CC2C(=O)O)cc1OC (stereo not given)	NR0B1 inh 4.5
CCOC(=O)c1nnn(CC(=O)NC(=O)Nc2ccc(F)cc2)c1C(=O)OCC	HSF1 inhib -72
O=C(Nc1nccs1)c1ccc(-c2ccc(F)c(Cl)c2)o1	AHR activator 71.9
CCCCCCC(=O)Nc1c(O)c2ccccc2[nH]c1=O	none
Cc1ccc([C@@H]2C[C@H]3[C@@H](CN2S(=O)(=O)c2ccc(Cl)cc2)C(=O)C[C@@H](c2cccc4ccccc24)N3S(=O)(=O)c2ccc(C)cc2)cc1	none (no result: HSF1 activator, AHR activator, HSP90 refold inh, HSF1 inhib)
C/C(CC(=O)Nc1ccc2ccccc2c1)=N\NC(=O)c1cnccn1	HSF1 activator 74
Clc1ccccc1CN(Cc1ccco1)Cc1nnnn1C1CCCC1	HSF1 activator 69
CS(=O)(=O)N1CCN(c2ncnc3c2cnn3-c2ccccc2)CC1	none
COc1ccc(NS(=O)(=O)c2ccc3oc(SC(C)C(N)=O)nc3c2)cc1 (stereo not given)	none
O=C(Cn1cnc(S(=O)(=O)N2CCCC2)c1)Nc1ccc(OC(F)(F)F)cc1	none
Fc1ccccc1/C=N/Nc1ccc(Cl)nn1	none
C/C(=N\Nc1ccc(Cl)cc1)c1ccncc1	AHR activator 68
Cc1ccc(/C=C/C(=O)N2CC(C)CC(C)C2)o1 (stereo not given)	HSF1 activator 51
CCOC(=O)c1c(NC(=O)CSC(=S)N(C)C)sc(C)c1C	HSF1 activator 85
COc1cc(/C=C2\C(=O)N(c3ccc(NC(C)=O)cc3)N=C2c2ccccc2)ccc1O	HSP90 refold inh 16
CCc1ccccc1N1CC(C(=O)Nc2nccs2)CC1=O (stereo not given)	none
CCC(C)N=CC1=C(O)C(C(=O)OC)C(C)(C)CC1=O (stereo not given)	none
Nc1n[nH]c(-c2ccc(Br)cc2)c1Cl	AHR activator 62
O=[N+]([O-])c1ccc2nc(-c3ccccc3)oc2c1	HSF1 activator 62
CN(/N=C/c1ccncc1)C1=NCCN1	none
Cc1cc([N+](=O)[O-])ccc1NC(=O)c1ccco1	none
C#CCSc1nc(=O)c2cccnc2n1-c1ccc(C)cc1	NR0B1 inh 4.5
COc1ccc(CN=C(N)N=C(N)N)cc1Cl	none
CN(C)CCN(C(=O)/C=C/c1cccs1)c1nc2c(F)cc(F)cc2s1	AHR activator 66.1
CCOC(=O)c1ccc(CN2C(=O)c3ccccc3S2(=O)=O)cc1	none
COc1cc(C(=O)COC(=O)c2cccs2)cc(OC)c1OC	none (no result: HSF1 activator, HSP90 refold inh, HSF1 inhib)
COc1cccc(-c2cnc(C(O)c3cc(Cl)cc(Cl)c3)[nH]2)c1 (stereo not given)	none (no result: HSF1 activator, NR0B1 inh, AHR activator, HSP90 refold inh, HSF1 inhib)
COc1ccc(OC2C(=O)N(Cc3ccc4c(c3)OCO4)C2c2sccc2C)cc1 (stereo not given)	HSF1 inhib -75
COc1ccc(C(=O)NCc2nnc(SCC(=O)N3CCC(C)CC3)o2)cc1OC	HSF1 inhib -67
Nc1nc2c(C(=O)N3CCOCC3)nnn2c2ccccc12	NR0B1 inh 6.2
COc1cccc(C(=O)Nc2cccc(SC)c2)c1	HSF1 activator 62
CCN1C(=O)C(C)C=C(C)C=C1C (stereo not given)	none (no result: HSF1 activator, AHR activator, HSP90 refold inh, HSF1 inhib)
O=C(Nc1ccc(Br)cc1)Nc1ccccc1Cl	HSF1 activator 58.3
CC(=O)c1ccc(N2CCN(C(=O)[C@H](C)NC(=O)c3ccccc3Cl)CC2)cc1	NR0B1 inh 6.0
O=C(Nc1ccc2ccccc2n1)c1ccc(Cl)cc1	HSF1 activator 60
Fc1cccc(CNc2ncnc3cc(Cl)ccc23)c1F	AHR activator 49
COc1cccc(NC(=S)NC(=O)Cc2ccccc2)c1	NR0B1 inh 5.6 (no result: HSP90 refold inh)
O=C1c2ccccc2C(=O)C1c1nccc2ccccc12	AHR activator 51, HSF1 inhib inconclusive
C[C@@H](O)CNC(=O)c1[nH]cnc1C(=O)N[C@H](C)c1ccccc1	none (no result: HSF1 activator, AHR activator, HSP90 refold inh, HSF1 inhib)
CC(=O)c1c(C)[nH]c(C(=O)NNC(=O)c2ccc(C)cc2)c1C	none (no result: HSF1 activator, HSP90 refold inh, HSF1 inhib)
CC(C)(C)C(=O)Nc1ccccc1-c1nc2ccccc2[nH]c1=O	none
COc1cc(NC(=O)c2noc3c2CCCC3)c(OC)cc1Cl	AHR activator 55
CN1CCN(c2ccccc2NC(=O)c2ccccc2F)CC1	none
C/C(CC(=O)Nc1ccc(N(C)C)cc1)=N\NC(=O)c1ccncc1	none
CC(C)c1ccc(/C=C/C(=O)NC2=NCCS2)cc1	none (no result: NR0B1 inh, GAA850 FXN act)
O=C(CSc1nnc(-c2ccncc2)o1)Nc1ccccc1Cl	none
CCN1CCN(c2nnc(-c3ccccc3)c3ccccc23)CC1	none
COC(=O)c1ccc(C(=O)OC)c(=O)[nH]1	none
CC(=O)c1ccc(N2CCN(C(=S)Nc3ccccc3C(F)(F)F)CC2)cc1	none
Cc1cccc(CCNC(=O)C2CCCN(c3cnccn3)C2)c1 (stereo not given)	AHR activator 73
CC(=O)c1nn(-c2cccc(Br)c2)cc1C(=O)c1ccc(Cl)cc1	HSF1 activator 84
Cc1ccccc1NC(=O)C1Cc2ccccc2CN1C(=O)c1ccco1 (stereo not given)	NR0B1 inh 5.4
COc1ccc(NC(=O)c2ccco2)cc1NC(=O)c1ccc(Br)o1	AHR activator 58.4
c1cncc(-c2nc3c(ccc4ccccc43)[nH]2)c1	AHR activator 127
